Assay outcomes deposited in PubChem by National Center for Advancing Translational Sciences (NCATS).
Rows were chosen to be rich in hits. Some 15% of all compounds tested hit in one or more screens of this group.
TDP1 cell noCPT: qHTS for Inhibitors of human tyrosyl-DNA phosphodiesterase 1 (TDP1): qHTS in cells in absence of CPT; DT40 Tdp1-/- hTDP1 cells, no CPT, ATP luminescence, 48 h; Potency, µM (top dose mostly 46.2 µM), usual class: inhibitors; 15% of 420,000 active; AID 686978, 2013; also: nearly all actives have a fitted effect of over 55% in size
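DT40 Tdp1-/-;hTDP1 cells, no CPT (DMSO vehicle only), 400 cells/well; compounds pin-transferred; ≥48 hr, 37 °C; CellTiter-Glo 30 min RT dark, luminescence read.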
DT40 TDP1 CPT: DT40-hTDP1 cell growth loss with CPT. 12% of 420,000 active. chicken DT40 Tdp1-/-;hTDP1 cells + 20 nM CPT, ATP luminescence, 48 h. Potency, µM (top dose mostly 46.2 µM), hits mostly inhibitors. AID 686979; also: nearly all actives have a fitted effect of over 55% in size
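Chicken DT40 Tdp1-/- cells stably complemented with human TDP1 were seeded at 400 cells/well in medium containing 20 nM camptothecin, exposed to pin-transferred compounds, and grown at 37 °C for at least 48 hr. Viability was read as ATP luminescence.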
12-LOX inh: ALOX12 (human) lipoxygenase inhibition; 1.1% of 580,000 active; purified 12hLO, xylenol orange hydroperoxide absorbance; Potency, µM (series often up to 108 µM), most hits filed as inhibitors
Target sequence (P18054 whole entry, looked up): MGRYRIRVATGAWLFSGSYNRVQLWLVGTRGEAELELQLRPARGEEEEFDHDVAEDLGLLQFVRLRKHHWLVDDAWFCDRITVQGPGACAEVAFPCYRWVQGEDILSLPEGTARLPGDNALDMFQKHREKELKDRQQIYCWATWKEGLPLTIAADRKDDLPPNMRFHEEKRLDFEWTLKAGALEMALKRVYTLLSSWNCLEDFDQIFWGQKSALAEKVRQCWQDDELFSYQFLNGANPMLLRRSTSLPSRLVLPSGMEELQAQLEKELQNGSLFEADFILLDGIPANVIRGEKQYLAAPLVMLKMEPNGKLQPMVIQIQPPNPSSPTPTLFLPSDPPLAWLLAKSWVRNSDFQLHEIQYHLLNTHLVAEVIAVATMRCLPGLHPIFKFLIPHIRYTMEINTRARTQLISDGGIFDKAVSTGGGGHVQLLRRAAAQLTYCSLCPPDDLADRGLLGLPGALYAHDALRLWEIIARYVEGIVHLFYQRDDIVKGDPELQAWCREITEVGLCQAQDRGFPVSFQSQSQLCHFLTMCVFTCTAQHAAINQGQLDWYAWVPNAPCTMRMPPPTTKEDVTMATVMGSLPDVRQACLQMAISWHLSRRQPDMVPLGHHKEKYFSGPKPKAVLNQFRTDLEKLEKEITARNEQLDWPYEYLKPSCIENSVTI
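Purified human 12hLO at 150 nM in 25 mM Hepes, 0.01% Triton X-100, pH 7.0, preincubated 15 min at room temperature with compound. Reaction started with 40 uM arachidonic acid, 30 min at room temperature. Hydroperoxide measured by Fe-xylenol orange, 573/405 nm absorbance ratio.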
ELG1 repair inh: inhibitors of ELG1-dependent DNA repair in HEK293T cells | HEK293T ELG1-luciferase reporter, luminescence, 16 h; DNA damage induced by 5-fluorouridine | Potency, µM (titrated, usually from 46.1 µM), most hits filed as inhibitors | 2.3% of 330,000 active; also: nearly all actives have a fitted effect of over 55% in size
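HEK293T cells expressing luciferase-tagged ELG1 (2,000/well) received 5-Fluorouridine plus compound or DMSO for 16 hr at 37 °C. Luciferase was read by ONE-Glo luminescence after 30 min at room temperature.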
RORg inh: blocks mouse ROR gamma transcriptional activity | P51450 | Drosophila S2 Gal4-RORgamma UAS-luciferase reporter, 20 h | Potency, µM (doses to about 53.6 µM), actives largely listed as inhibitors | 5.4% of 310,000 active; also: nearly all actives have a fitted effect of over 60% in size
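Drosophila S2 cells stably expressing Gal4-DBD/mouse RORγ fusion under metallothionein promoter plus UAS-luciferase; compound 1 h, then 700 uM CuSO4 induction for 20 h at ambient temperature; inhibition read as reduced luminescence.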
Gal4-VP16 FLuc: Gal4-VP16 reporter inhibition counter-screen. Drosophila S2 Gal4-VP16 UAS-luciferase, luminescence, 20 h. AID 2546. 3.5% of 310,000 active. Potency, µM (titrated, usually from 53.6 µM), usual class: inhibitors;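 also: Gal4-VP16 expression switched on by copper sulfate through the metallothionein promoter; nearly all actives have a fitted effect of over 50% in size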
Each line names hits and unclear results; the compound was inactive in the other large screens; ! = a repeat was not active. Calls follow the shape of the dose curve; as a rule, active = well fitted curve in the direction sought with a large enough effect; inconclusive = small, poorly fitted or top-dose-only effect, or another doubt; inactive = no such curve, though single readings can be large; an effect the other way counts as inactive or inconclusive.

CCOC(=O)CCNC(=O)N1[C@@H]2CC[C@H]1CC(NC(=O)c1ccc(F)cc1)C2 (stereo partly drawn)	none (no result: TDP1 cell noCPT, DT40 TDP1 CPT, ELG1 repair inh, RORg inh, Gal4-VP16 FLuc)
CN(C(=O)CN1CCC(c2cc3ccccc3[nH]2)CC1)C1CC1	none (no result: TDP1 cell noCPT, DT40 TDP1 CPT, ELG1 repair inh, RORg inh, Gal4-VP16 FLuc)
CCNC(=S)NNC(=O)c1nn(C)c(C)c1Cl	ELG1 repair inh inconclusive, RORg inh inconclusive
CCOc1ccc(NC(=O)Nc2nc(SCC)ns2)cc1	TDP1 cell noCPT inconclusive, DT40 TDP1 CPT inconclusive
Cc1noc2ncnc(SCc3ccc(C(F)(F)F)cc3)c12	TDP1 cell noCPT 16µM, DT40 TDP1 CPT inconclusive, RORg inh inconclusive
Cc1ccc(C2(C)CC(C)(C)N(C(=O)CSc3nnc(C)s3)c3ccccc32)cc1 (stereo not drawn)	TDP1 cell noCPT 16.4µM, DT40 TDP1 CPT 20.6µM
COc1ccc(-n2nc3cc(C)c(NC(=O)c4ccc(C)cc4C)cc3n2)cc1Cl	12-LOX inh inconclusive (no result: ELG1 repair inh, RORg inh, Gal4-VP16 FLuc)
O=S(=O)(NCCc1csc2nc(-c3ccc(F)cc3)nn12)c1ccc(Br)cc1	TDP1 cell noCPT inconclusive, DT40 TDP1 CPT inconclusive (no result: ELG1 repair inh, RORg inh, Gal4-VP16 FLuc)
O=C(CN1CCN(Cc2ccc3c(c2)OCO3)CC1)Nc1cc(S(=O)(=O)N2CCCC2)ccc1Cl	TDP1 cell noCPT 16µM, DT40 TDP1 CPT inconclusive, ELG1 repair inh inconclusive
COc1ccc(C2c3ccc4ccccc4c3Oc3ncn(CCN4CCOCC4)c(=N)c32)cc1OC (stereo not drawn)	TDP1 cell noCPT 14.6µM, DT40 TDP1 CPT 18.4µM, 12-LOX inh inconclusive
Cc1cc(Cl)ccc1S(=O)(=O)N(Cc1cccnc1)C1CC1	none (no result: TDP1 cell noCPT, DT40 TDP1 CPT, ELG1 repair inh, RORg inh, Gal4-VP16 FLuc)
O=C(Nc1nc2n(n1)C(c1ccc(F)cc1)C=C(c1ccccc1)N2)c1ccco1 (stereo not drawn)	TDP1 cell noCPT 23µM, DT40 TDP1 CPT 16µM (no result: ELG1 repair inh, RORg inh, Gal4-VP16 FLuc)
COc1ccc2cc(C(=O)C3CCCN(C(=O)c4cncs4)C3)ccc2c1 (stereo not drawn)	TDP1 cell noCPT 12µM, DT40 TDP1 CPT 18µM
COc1ccc(Cl)cc1NC(=O)[C@H]1C[C@@H]2CCCN2[C@]12C(=O)Nc1ccc(Cl)cc12	none (no result: TDP1 cell noCPT, DT40 TDP1 CPT, ELG1 repair inh, RORg inh, Gal4-VP16 FLuc)
Cc1ccc(NC(=O)C(=O)NCCN2CCN(C(=O)C(c3ccccc3)c3ccccc3)CC2)cc1	TDP1 cell noCPT 18µM, DT40 TDP1 CPT 18µM, ELG1 repair inh inconclusive
COC(=O)CC1C(=O)NC2CCCCC2N1C(=O)CCl (stereo not drawn)	TDP1 cell noCPT 15µM, DT40 TDP1 CPT inconclusive, ELG1 repair inh inconclusive
CC(C#N)(NC(=O)COc1ccccc1C(F)(F)F)C1CC1 (stereo not drawn)	none (no result: TDP1 cell noCPT, DT40 TDP1 CPT, ELG1 repair inh, RORg inh, Gal4-VP16 FLuc)
Cc1cccc2c1N(Cc1ccccc1OCCC(C)C)C(=O)C2=O	TDP1 cell noCPT 11.6µM, DT40 TDP1 CPT 14.6µM (no result: ELG1 repair inh, RORg inh, Gal4-VP16 FLuc)
COc1ccc(OCCSc2nnc(CCNC(=O)c3ccc(OC)cc3)n2C)cc1	DT40 TDP1 CPT inconclusive
CCc1ccc(-c2cc3c(=O)[nH]nc(SCC(=O)NC4CCCC4)n3n2)cc1	none (no result: TDP1 cell noCPT, DT40 TDP1 CPT, ELG1 repair inh, RORg inh, Gal4-VP16 FLuc)
COc1cc(NC(=O)c2cc(-c3cccs3)on2)cc(OC)c1OC	TDP1 cell noCPT 16µM, DT40 TDP1 CPT 21µM, ELG1 repair inh inconclusive
COc1ccccc1CNc1nc2cc(-c3sccc3C)sc2c(=O)n1C	TDP1 cell noCPT 16.4µM, DT40 TDP1 CPT 18.4µM (no result: ELG1 repair inh, RORg inh, Gal4-VP16 FLuc)
CC(C)N1CC(O)=C(c2nc3ccccc3[nH]2)C1=N	TDP1 cell noCPT inconclusive, DT40 TDP1 CPT inconclusive, ELG1 repair inh inconclusive
COc1ccc(CCNC(=O)c2nn(-c3ccc(C)cc3)c(=O)c3c2c2ccccc2n3C)cc1OC	TDP1 cell noCPT 2.1µM, DT40 TDP1 CPT inconclusive (no result: ELG1 repair inh, RORg inh, Gal4-VP16 FLuc)
CC(NC(=O)C1CCCCC1)c1ccccc1 (stereo not drawn)	none (no result: TDP1 cell noCPT, DT40 TDP1 CPT, ELG1 repair inh, RORg inh, Gal4-VP16 FLuc)
O=C(NCCSC1CCCC1)c1ccncc1	none (no result: TDP1 cell noCPT, DT40 TDP1 CPT, ELG1 repair inh, RORg inh, Gal4-VP16 FLuc)
CCN(CC)c1ccc(C=Nc2ccc(N(C)C)cc2)c(O)c1	TDP1 cell noCPT 16.4µM, DT40 TDP1 CPT inconclusive, 12-LOX inh inconclusive, ELG1 repair inh inconclusive
CC(OC(=O)Cc1n[nH]c(=O)c2ccccc12)C(=O)N(C)c1ccccc1 (stereo not drawn)	TDP1 cell noCPT 16µM, DT40 TDP1 CPT 8.2µM (no result: ELG1 repair inh, RORg inh, Gal4-VP16 FLuc)
Nc1nc(SCc2ccc(Cl)cc2)ns1	ELG1 repair inh inconclusive, Gal4-VP16 FLuc 7.1µM
